Data on 89 compounds can be found in PubChem BioAssay AID463173 (ICCB-Longwood Screening Facility, Harvard Medical School, 2010).

The whole screen tested about 52,000 compounds, of which about 4,300 (8.3%) were called active. What follows is part of a selection rich in actives, with near analogues and random picks from the rest. Unmarked numbers belong to inactive results. Rule as the data show it: active = survival mostly below about 52% (no sharp cut-off); inactive = mostly above about 56%.

The test system of the experiment is DeltatarO mutant. Nature of the experiment: growth inhibition of S. aureus wild type versus tarO mutant, primary screen, teichoic acid synthesis inhibitors, RN4220, OD600 (AID 463173). To be noted: OD600, 18 h, hits give low values, screened at 18.75 µg/mL (by protocol).
In the case of `CCc1ccc(C2CC(=O)c3c([nH]c(C(=O)OC4CCCC4)c3C)C2)cc1` (centres undefined), the survival is 97%. In the case of `COc1ccc(OCC(=O)N(Cc2cccc(OC)c2)C2CCS(=O)(=O)C2)cc1` (centres undefined), the survival is 79%. Under `CCOC(=O)CSc1nc2sc3c(c2c(=O)n1-c1ccc(OC)cc1)CC(C(C)C)OC3` (centres undefined) stands 73%; under `CCc1nnc(SCc2cccc(Cl)c2)c2cc3sccc3n12`, -2% (active); under `O=C(CSC1=Nc2ccccc2C2=NC(CCC(=O)NC3CCCCC3)C(=O)N12)Nc1cccc(Cl)c1` (centres undefined), 112%. On to `Cc1ccsc1CN(C(=O)COc1ccccc1Cl)C1CCS(=O)(=O)C1` (centres undefined), for which the survival is 86%. With `CCc1ccc(-n2nc(CO)c(C(=O)NCc3cccs3)n2)cc1`, the survival was 60%. Under `CN(Cc1ccccc1)c1ccc(-c2nc(-c3ccncc3)no2)cc1[N+](=O)[O-]` stands 63%; under `Cc1nc2c(C(=O)NCCc3ccc(Cl)cc3)cnn2c(C)c1Cc1ccc(F)cc1`, 69%. For the compound `CCOc1ccc(OCC)c(Nc2nc3ccccc3c3nnc(C)n23)c1`, the survival was 91%. Under `Cn1cc(S(=O)(=O)c2ccccc2)c(=O)c2cc(F)c(N3CCN(c4ccccc4)CC3)cc21` stands 116%.

Consider `COc1ccccc1CNC(=O)c1ccc2nc(CCc3ccccc3)oc2c1`, for which the survival was 83%.

Regarding `COc1cc(C(=O)Oc2c(Sc3ccccc3)c(C)nn2-c2ccccc2)cc(OC)c1OC`, the survival was 83%. Turning to `Cc1ccccc1CNC(=O)C(C)n1nc(C)n2c(cc3occc32)c1=O` (centres undefined), the survival is 68%. To `Cc1cc(N2CCC(C)CC2)nc2ccc(NC(=O)/C=C/c3cccc(Cl)c3)cc12` belongs 53% (active). On to `COc1cn(CC(=O)Nc2cccc(C)c2)c(CN2CCCCC2)cc1=O`, for which the survival was 85%. As to `Cc1ccc(-n2c(=O)c3c4c(sc3n(Cc3cc(=O)n5cc(Cl)ccc5n3)c2=O)CCC4)cc1C`, the survival is 169%. Under `COc1ccc(-c2nc3scc(CCNS(=O)(=O)c4ccc(C)cc4)n3n2)cc1` stands 70%; under `O=C(Nc1cccc(C(F)(F)F)c1)Nc1nnc(N2CCCCC2)s1`, 82%. Under `CCN(C(=O)Cc1nc(-c2ccc(OC)cc2)no1)c1cccc(Cl)c1` stands 83%. Regarding `COc1ccc(NC(=O)N2CCc3c(sc4c3CCCC4)C2c2ccc(F)cc2)cc1` (centres undefined), the survival was 101%. To `CCOc1ccc(S(=O)(=O)N(CC(=O)NCCc2ccc(OC)c(OC)c2)c2ccccc2)cc1` belongs 49%; to `CC(=O)Nc1nonc1NC(C)=O`, 87%. Under `CCn1c(SCc2ccccc2Cl)nc(=O)c2c(C(=O)OC)cc(C3CC3)nc21` stands 77%; under `O=C(NC1CCCCC1)C(Cc1ccccc1)N1C(=O)C2C3C=CC(C3)C2C1=O` (centres undefined), 92%; under `COc1ccc(NC(=O)CSc2nc(-c3cccs3)cc(C(F)(F)F)n2)cc1Cl`, 37% (active). In the case of `CCOc1ccc(N(C(=O)Cn2nnc3ccccc32)C(C(=O)NCc2ccccc2)c2ccc(OC)cc2)cc1` (centres undefined), the survival was 52%. As for `Cc1sc(NC(=O)C2c3ccccc3Oc3ccccc32)c(C(=O)OC(C)C)c1C`, the survival is 59%. Take `CCOc1ccc2nc(NCCNC(=O)C3CCCCC3)c(C#N)cc2c1`: the survival is 106%.

In the case of `O=C(Nc1cccc(-c2nc3ccccc3o2)c1)c1cccc2c(Cl)cccc12`, the survival is 46%. As for `O=C(CSc1ccc(-c2ccccn2)nn1)Nc1ccc(F)c(F)c1`, the survival was 27% (active). With `CCN(CCCNC(=O)CN1N=C(c2ccc(OC)cc2)CCC1=O)c1cccc(C)c1`, the survival is 123%. On to `CC(=O)N1CCc2c(sc3nc(SCC(C)C)n(-c4ccc(F)c(Cl)c4)c(=O)c23)C1`, for which the survival was 63%. Under `CCOc1ccccc1C(=O)Nc1ccc(S(=O)(=O)Nc2ncccn2)cc1` stands 76%. To `CCOCCCNC(=O)C(c1ccccc1)N1Cc2ccccc2C1=O` (centres undefined) belongs 96%; to `CC(C)c1ccc(S(=O)(=O)Nc2cc3c(cc2NCc2ccccc2)n(C)c(=O)n3C)cc1`, 39% (active); to `CCn1cc(C(=O)N2CCN(c3ccc(C)cc3)C(C)C2)c(=O)c2cc(S(=O)(=O)N3CCCC3)ccc21` (centres undefined), 87%. To `Cc1cccc(OCCSc2nc3ccc(NC(=O)COc4ccccc4)cc3s2)c1` belongs 78%; to `COc1ccc2sc(C)[n+](CCO)c2c1`, 81%; to `Cc1cccc(OC(C)C(=O)Nc2nonc2-c2ccc(Br)cc2)c1C` (centres undefined), 70%. In the case of `O=C(NC1CCCCC1)c1ccc2c(c1)N(Cc1ccccc1)C(=O)c1ccccc1S2`, the survival was 46% (active).

`CCCN(C(=O)c1cn(C)c(=O)c2ccccc12)c1ccccc1C`: the survival is 79%. Under `CCCCOc1ccc(C2=NC(c3ccncc3)=Nc3ccc(Br)cc3N2)cc1` stands 12% (active).

Turning to `Cc1cccc(C)c1OCC(=O)Nc1nonc1-c1ccc(Br)cc1`, the survival was 41% (active).

With `COc1ccc(NC(=O)Cc2noc3ccc(C)cc23)cc1Cl`, the survival is 56% (active). To `CCN(CC)S(=O)(=O)c1ccc(NC(=O)CN(c2ccccc2)S(=O)(=O)N(C)C)cc1` belongs 69%. Regarding `CCOc1ccc(S(=O)(=O)Nc2ccc3c(c2)CCCN3S(=O)(=O)c2ccc(C)cc2)cc1`, the survival was 88%. To `COc1ccccc1/C=C(\C#N)c1nc(-c2cc3ccccc3oc2=O)cs1` belongs 56% (active); to `CC(=O)Nc1ccc(NC(=O)C2CCN(S(=O)(=O)c3ccc4c(c3)CCCC(=O)N4)CC2)cc1`, 85%; to `CCN1C(=O)/C(=C2\C=Cc3ccccc3N2CC)SC1=S`, 77%.

In the case of `CC1=C(c2ccc(C)c(C)c2)S(=O)(=O)N=C1N1CCC(C(=O)NC(C)Cc2ccco2)CC1` (centres undefined), the survival was 83%. To `Cc1ccc(NC(=O)N2CCC(CN3CCCCCC3)CC2)c(Cl)c1` belongs 84%; to `Fc1ccc2ncc3c(-c4ccccc4)n[nH]c3c2c1`, 83%. To `CCCCN(CC)C(=O)CSc1c2c(nc3ccc(Cl)cc13)CCCC2` belongs -2% (active); to `CCCN1C(=O)c2[nH]nc(-c3ccccc3O)c2C1c1ccc(OCc2ccccc2)c(OCC)c1` (centres undefined), 40% (active); to `CCOC(=O)c1cccc(NC(=O)Nc2ccc3c(c2)N(C)C(=O)c2ccccc2S3)c1`, 92%.

`COC(=O)c1ccc(NC(=O)C(=O)NCCc2sc3nc(-c4ccc(OC)cc4)nn3c2C)cc1`: the survival was 83%. Take `Cn1c(=O)c2c(nc(N3CCOCC3)n2Cc2ccccc2)n(C)c1=O`: the survival is 52%.

In the case of `CCN(CC)CCNC(=O)c1c(C)oc2ncnc(N3CCOCC3)c12`, the survival was 130%. Under `O=S(=O)(c1cc(Br)c(Br)s1)N1CCN(c2ccccc2)CC1` stands 72%. `COc1ccc(CN(Cc2ccco2)c2cnc(S(C)(=O)=O)nc2C(=O)Nc2ccc(C)c(C)c2)cc1`: the survival was 44% (active).

`O=C(Cn1c(=O)n(-c2ccc(Cl)cc2)c(=O)c2sc3ccccc3c21)NC1CCCC1`: the survival was 90%. To `CCc1nc(-c2cc(S(=O)(=O)N3CCN(c4ccccc4OC)CC3)ccc2OC)no1` belongs 42% (active); to `CC(C)N(Cc1nc(-c2ccc(Cl)cc2)no1)C(=O)c1ccco1`, 68%; to `CC(C)C(=O)Nc1nnc(SCc2cc(=O)n3ccccc3n2)s1`, 86%.

In the case of `COc1ccc(C)cc1NC(=O)CSc1nc2ccccc2nc1N1CCOCC1`, the survival is 73%. Under `CCc1ccc(-n2nc3cc(C)c(NC(=O)c4cc(Cl)ccc4OC)cc3n2)cc1` stands 86%; under `COc1ccc(-c2nc(CSCC(=O)NCc3ccccc3Cl)c(C)o2)cc1OC`, 46% (active). To `Cc1cccc(NC(=O)c2cc3c(C)nn(-c4ccccc4)c3s2)c1` belongs 6% (active); to `COC(=O)c1ccc([C@@H]2Nc3c(OC)ccc(C)c3[C@@H]3C=CC[C@@H]32)cc1`, 49%.

In the case of `Cc1ccc(C)c(CN2C(=O)C(O)(c3c(C)[nH]c4ccccc34)c3ccccc32)c1` (centres undefined), the survival is 51%. To `Cc1ccc(C2=CC(c3ccccc3F)n3c(nc4ccccc43)N2)cc1C` (centres undefined) belongs 70%; to `O=C(Nc1ccc2oc(-c3ccc4ccccc4c3)nc2c1)c1cccc(Cl)c1Cl`, 63%; to `Cc1cccc(-n2nc(C)c(C(=O)N3CCN(c4ccccc4)CC3)c2-n2cccc2)c1`, 66%. Regarding `Cc1ccc(NS(=O)(=O)c2c(C)nc3sccn3c2=O)c(Cl)c1`, the survival was 132%. To `Cc1ccc(C(=O)c2cn(Cc3ccc(Cl)cc3)c3nc(C)ccc3c2=O)cc1` belongs 34%; to `CCN(CC)S(=O)(=O)c1ccc2c(c1)c(=O)c(C(=O)NCc1ccccc1Cl)cn2C`, 61%; to `O=C1COc2cc(S(=O)(=O)CCC(=O)N3CCN(c4cccc(Cl)c4)CC3)c(Cl)cc2N1`, 66%.

For the compound `COc1ccc(C(CC(=O)Nc2ccc(F)c(Cl)c2)N2Cc3ccccc3C2=O)cc1OC` (centres undefined), the survival is 75%. Under `COc1cc(-c2noc(-c3ccc(NC4CCCCC4)c([N+](=O)[O-])c3)n2)cc(OC)c1OC` stands 76%; under `COc1cccc(CNC(=O)c2oc3c(c2C)-c2nn(Cc4cccc(Cl)c4)cc2CC3)c1`, 76%. As for `Cc1ccc[n+](Cc2cnc(C)nc2N)c1`, the survival was 83%. Under `O=C1c2ccccc2-c2n[nH]c(=S)nc21` stands 64%; under `CCOC(=O)c1c(Nc2ccccc2)nnc(-c2ccccc2)c1-c1ccccc1`, 6% (active); under `Cc1ccc(NC(=O)CCNS(=O)(=O)c2ccc(Br)s2)cc1`, 50% (active). Under `Cc1ccc(Cn2c(=O)n(Cc3ccccc3Cl)c(=O)c3cccnc32)cc1` stands 69%. Under `COc1ccc(Nc2cc(C)c3ccccc3n2)cc1` stands 96%. For the compound `COc1ccc(NC(=O)CCCN2C(=O)COc3ccc(C)cc32)cc1OC`, the survival is 119%.

`COc1cc(OC)c(NC(=O)CCc2nc(C3=CCN(Cc4cccc(Cl)c4)CC3)no2)cc1Cl`: the survival is 75%.
